Test results from PubChem BioAssay AID1159580 (chemical genetic matrix, 2015).
Among all 5,500 compounds or so, about 2,000 (36%) were called active. Roughly 18% stayed inconclusive and do not appear here. No stated cut-off is given here; in the data, active means normalized growth mostly below about 0.91 (no sharp cut-off); inconclusive means no clear call, values can overlap the other calls; inactive means mostly above about 0.92. This is one part of the list.

Test: chemical genetic growth profiling, strain panel (AID 1159580);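 further: tested at 20 µM; growth read once vehicle control cultures reached saturation at 30 °C; 1 = growth at the plate median or of vehicle wells; lower values mean less growth of the strain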
Details: growth OD

Measured: normalized growth

CC1(C)C(=O)[C@@H]2O[C@@H]2[C@@]2(C)C1C[C@@H](O)[C@]1(C)C2CC[C@@]2(C)[C@H](c3ccoc3)OC(=O)C3OC321 (some centres not stated)
inactive: S. cerevisiae deletion strains, locus YJL187C, strain SWE1, active compounds read low 0.994 | S. cerevisiae deletion strains, locus YJR043C, strain POL32, active compounds read low 0.998 | S. cerevisiae deletion strains, locus YJR066W, strain TOR1, active compounds read low 0.926 | S. cerevisiae deletion strains, locus YKL009W, strain mrt4, active compounds read low 1.02 | S. cerevisiae deletion strains, locus YKL068W, active compounds read low 0.993 | S. cerevisiae deletion strains, locus YKL085W, strain MDH1 (second series), active compounds read low 0.997 | S. cerevisiae deletion strains, locus YKL085W, strain MDH1, active compounds read low 0.997 | S. cerevisiae deletion strains, locus YKL160W, strain elf1, active compounds read low 0.998 | S. cerevisiae deletion strains, locus YKR001C, strain vps1, active compounds read low 0.979 | S. cerevisiae deletion strains, locus YKR026C, strain gcn3, active compounds read low 0.995 | S. cerevisiae deletion strains, locus YKR091W, strain srl3, active compounds read low 0.992 | S. cerevisiae deletion strains, locus YLL001W, strain dnm1, active compounds read low 0.99 | S. cerevisiae deletion strains, locus YLL026W, active compounds read low 0.99 | S. cerevisiae deletion strains, locus YLL041C, strain sdh2, active compounds read low 0.999 | S. cerevisiae deletion strains, locus YLR027C, strain aat2, active compounds read low 0.984 | S. cerevisiae deletion strains, locus YLR039C, strain RIC1, active compounds read low 1.11 | S. cerevisiae deletion strains, locus YLR058C, strain SHM2, active compounds read low 0.997 | S. cerevisiae deletion strains, locus YLR102C, strain apc9, active compounds read low 0.987 | S. cerevisiae deletion strains, locus YLR113W, strain HOG1, active compounds read low 1.01 | S. cerevisiae deletion strains, locus YLR221C, strain rsa3, active compounds read low 0.999 | S. cerevisiae deletion strains, locus YLR258W, strain gsy2, active compounds read low 1.02 | S. cerevisiae deletion strains, locus YLR262C, strain YPT6 (second series), active compounds read low 0.973 | S. cerevisiae deletion strains, locus YLR268W, strain sec22, active compounds read low 0.987 | S. cerevisiae deletion strains, locus YLR320W, strain mms22, active compounds read low 0.998 | S. cerevisiae deletion strains, locus YLR330W, strain CHS5, active compounds read low 1 | S. cerevisiae deletion strains, locus YLR342W, strain FKS1 (second series), active compounds read low 0.992 | S. cerevisiae deletion strains, locus YLR342W, strain FKS1, active compounds read low 0.999 | S. cerevisiae deletion strains, locus YLR357W, strain rsc2, active compounds read low 0.968 | S. cerevisiae deletion strains, locus YLR370C, strain arc18, active compounds read low 0.995 | S. cerevisiae deletion strains, locus YLR371W, strain rom2, active compounds read low 0.982 | S. cerevisiae deletion strains, locus YLR384C, strain iki3, active compounds read low 1.02 | S. cerevisiae deletion strains, locus YLR418C, strain cdc73, active compounds read low 0.919 | S. cerevisiae deletion strains, locus YML016C, strain PPZ1, active compounds read low 1.01 | S. cerevisiae deletion strains, locus YML032C, strain rad52, active compounds read low 0.994 | S. cerevisiae deletion strains, locus YML120C, strain ndi1, active compounds read low 1 | S. cerevisiae deletion strains, locus YML124C, strain tub3, active compounds read low 0.996 | S. cerevisiae deletion strains, locus YMR058W, strain fet3, active compounds read low 1 | S. cerevisiae deletion strains, locus YMR078C, strain ctf18, active compounds read low 0.994 | S. cerevisiae deletion strains, locus YMR125W, strain sto1, active compounds read low 1 | S. cerevisiae deletion strains, locus YMR129W, active compounds read low 1 | S. cerevisiae deletion strains, locus YMR205C, strain PFK2, active compounds read low 0.999 | S. cerevisiae deletion strains, locus YMR223W, strain ubp8, active compounds read low 0.979 | S. cerevisiae deletion strains, locus YMR231W, strain pep5, active compounds read low 0.98 | S. cerevisiae deletion strains, locus YMR263W, strain SAP30, active compounds read low 0.974 | S. cerevisiae deletion strains, locus YMR307W, strain GAS1, active compounds read low 0.938 | S. cerevisiae deletion strains, locus YNL067W, strain RPL9B, active compounds read low 0.982 | S. cerevisiae deletion strains, locus YNL071W, strain lat1, active compounds read low 0.998 | S. cerevisiae deletion strains, locus YNL183C, strain NPR1, active compounds read low 0.951 | S. cerevisiae deletion strains, locus YNL209W, strain ssb2, active compounds read low 1.01 | S. cerevisiae deletion strains, locus YNL233W, strain BNI4, active compounds read low 0.99 | S. cerevisiae deletion strains, locus YNL248C, strain rpa49, active compounds read low 0.991 | S. cerevisiae deletion strains, locus YNL250W, strain rad50, active compounds read low 0.982 | S. cerevisiae deletion strains, locus YNL271C, strain bni1, active compounds read low 0.989 | S. cerevisiae deletion strains, locus YNL298W, strain CLA4, active compounds read low 0.971 | S. cerevisiae deletion strains, locus YNL307C, strain MCK1, active compounds read low 0.967 | S. cerevisiae deletion strains, locus YNL322C, strain KRE1 (second series), active compounds read low 1 | S. cerevisiae deletion strains, locus YNR049C, strain mso1, active compounds read low 1.01 | S. cerevisiae deletion strains, locus YNR052C, strain pop2, active compounds read low 0.964 | S. cerevisiae deletion strains, locus YOL006C, strain TOP1, active compounds read low 0.992 | S. cerevisiae deletion strains, locus YOL012C, strain htz1 0.956 | S. cerevisiae deletion strains, locus YOL147C, strain pex11, active compounds read low 0.988 | S. cerevisiae deletion strains, locus YOR001W, strain rrp6, active compounds read low 1.02 | S. cerevisiae deletion strains, locus YOR061W, strain CKA2, active compounds read low 1.01 | S. cerevisiae deletion strains, locus YOR069W, strain VPS5, active compounds read low 1 | S. cerevisiae deletion strains, locus YOR070C, strain gyp1, active compounds read low 0.992 | S. cerevisiae deletion strains, locus YOR080W, strain dia2, active compounds read low 0.988 | S. cerevisiae deletion strains, locus YOR083W, strain WHI5, active compounds read low 0.992 | S. cerevisiae deletion strains, locus YOR106W, strain vam3, active compounds read low 0.995 | S. cerevisiae deletion strains, locus YOR136W, strain idh2, active compounds read low 0.975 | S. cerevisiae deletion strains, locus YOR144C, strain elg1, active compounds read low 0.985 | S. cerevisiae deletion strains, locus YOR184W, strain ser1, active compounds read low 0.978 | S. cerevisiae deletion strains, locus YOR231W, strain MKK1, active compounds read low 0.983 | S. cerevisiae deletion strains, locus YOR265W, strain rbl2, active compounds read low 0.983 | S. cerevisiae deletion strains, locus YOR270C, strain vph1, active compounds read low 0.946 | S. cerevisiae deletion strains, locus YOR290C, strain snf2, active compounds read low 0.968 | S. cerevisiae deletion strains, locus YOR316C, strain cot1, active compounds read low 0.992 | S. cerevisiae deletion strains, locus YPL051W, strain arl3, active compounds read low 0.986 | S. cerevisiae deletion strains, locus YPL078C, strain atp4, active compounds read low 1.01 | S. cerevisiae deletion strains, locus YPL106C, strain sse1, active compounds read low 1 | S. cerevisiae deletion strains, locus YPL240C, strain hsp82, active compounds read low 1.01 | S. cerevisiae deletion strains, locus YPL256C, strain CLN2, active compounds read low 0.952 | S. cerevisiae deletion strains, locus YPR119W, strain clb2, active compounds read low 0.982 | S. cerevisiae deletion strains, locus YPR141C, strain kar3, active compounds read low 0.992 | S. cerevisiae deletion strains, locus YPR163C, strain tif3, active compounds read low 0.979 | S. cerevisiae deletion strains, locus YPR167C, strain met16, active compounds read low 0.982 | S. cerevisiae deletion strains, strain wtn01, active compounds read low 0.999 | S. cerevisiae strains, strain wild type, active compounds read low 0.994
